Measured values reported in the supplement of paper PMC11732987, “Enantioselective OTUD7B fragment discovery through chemoproteomics screening and high-throughput optimisation” (Communications Chemistry, 2025).

How the values were obtained:
Assay in all cases: log2 ratio of Biotin-Ahx-Ub-VS probe labelling (fragment/DMSO); higher = less target engagement (more negative = stronger competition), active = hit call of the paper (q ≤ 0.05, log2 ratio ≤ -1)
Settings in all cases: compound concentration: 200 uM; treatment time: 3 h
USP34 = USP34 (UniProt Q70CQ2)
Sequence of USP34 (Q70CQ2 whole entry, the tested form may be a part): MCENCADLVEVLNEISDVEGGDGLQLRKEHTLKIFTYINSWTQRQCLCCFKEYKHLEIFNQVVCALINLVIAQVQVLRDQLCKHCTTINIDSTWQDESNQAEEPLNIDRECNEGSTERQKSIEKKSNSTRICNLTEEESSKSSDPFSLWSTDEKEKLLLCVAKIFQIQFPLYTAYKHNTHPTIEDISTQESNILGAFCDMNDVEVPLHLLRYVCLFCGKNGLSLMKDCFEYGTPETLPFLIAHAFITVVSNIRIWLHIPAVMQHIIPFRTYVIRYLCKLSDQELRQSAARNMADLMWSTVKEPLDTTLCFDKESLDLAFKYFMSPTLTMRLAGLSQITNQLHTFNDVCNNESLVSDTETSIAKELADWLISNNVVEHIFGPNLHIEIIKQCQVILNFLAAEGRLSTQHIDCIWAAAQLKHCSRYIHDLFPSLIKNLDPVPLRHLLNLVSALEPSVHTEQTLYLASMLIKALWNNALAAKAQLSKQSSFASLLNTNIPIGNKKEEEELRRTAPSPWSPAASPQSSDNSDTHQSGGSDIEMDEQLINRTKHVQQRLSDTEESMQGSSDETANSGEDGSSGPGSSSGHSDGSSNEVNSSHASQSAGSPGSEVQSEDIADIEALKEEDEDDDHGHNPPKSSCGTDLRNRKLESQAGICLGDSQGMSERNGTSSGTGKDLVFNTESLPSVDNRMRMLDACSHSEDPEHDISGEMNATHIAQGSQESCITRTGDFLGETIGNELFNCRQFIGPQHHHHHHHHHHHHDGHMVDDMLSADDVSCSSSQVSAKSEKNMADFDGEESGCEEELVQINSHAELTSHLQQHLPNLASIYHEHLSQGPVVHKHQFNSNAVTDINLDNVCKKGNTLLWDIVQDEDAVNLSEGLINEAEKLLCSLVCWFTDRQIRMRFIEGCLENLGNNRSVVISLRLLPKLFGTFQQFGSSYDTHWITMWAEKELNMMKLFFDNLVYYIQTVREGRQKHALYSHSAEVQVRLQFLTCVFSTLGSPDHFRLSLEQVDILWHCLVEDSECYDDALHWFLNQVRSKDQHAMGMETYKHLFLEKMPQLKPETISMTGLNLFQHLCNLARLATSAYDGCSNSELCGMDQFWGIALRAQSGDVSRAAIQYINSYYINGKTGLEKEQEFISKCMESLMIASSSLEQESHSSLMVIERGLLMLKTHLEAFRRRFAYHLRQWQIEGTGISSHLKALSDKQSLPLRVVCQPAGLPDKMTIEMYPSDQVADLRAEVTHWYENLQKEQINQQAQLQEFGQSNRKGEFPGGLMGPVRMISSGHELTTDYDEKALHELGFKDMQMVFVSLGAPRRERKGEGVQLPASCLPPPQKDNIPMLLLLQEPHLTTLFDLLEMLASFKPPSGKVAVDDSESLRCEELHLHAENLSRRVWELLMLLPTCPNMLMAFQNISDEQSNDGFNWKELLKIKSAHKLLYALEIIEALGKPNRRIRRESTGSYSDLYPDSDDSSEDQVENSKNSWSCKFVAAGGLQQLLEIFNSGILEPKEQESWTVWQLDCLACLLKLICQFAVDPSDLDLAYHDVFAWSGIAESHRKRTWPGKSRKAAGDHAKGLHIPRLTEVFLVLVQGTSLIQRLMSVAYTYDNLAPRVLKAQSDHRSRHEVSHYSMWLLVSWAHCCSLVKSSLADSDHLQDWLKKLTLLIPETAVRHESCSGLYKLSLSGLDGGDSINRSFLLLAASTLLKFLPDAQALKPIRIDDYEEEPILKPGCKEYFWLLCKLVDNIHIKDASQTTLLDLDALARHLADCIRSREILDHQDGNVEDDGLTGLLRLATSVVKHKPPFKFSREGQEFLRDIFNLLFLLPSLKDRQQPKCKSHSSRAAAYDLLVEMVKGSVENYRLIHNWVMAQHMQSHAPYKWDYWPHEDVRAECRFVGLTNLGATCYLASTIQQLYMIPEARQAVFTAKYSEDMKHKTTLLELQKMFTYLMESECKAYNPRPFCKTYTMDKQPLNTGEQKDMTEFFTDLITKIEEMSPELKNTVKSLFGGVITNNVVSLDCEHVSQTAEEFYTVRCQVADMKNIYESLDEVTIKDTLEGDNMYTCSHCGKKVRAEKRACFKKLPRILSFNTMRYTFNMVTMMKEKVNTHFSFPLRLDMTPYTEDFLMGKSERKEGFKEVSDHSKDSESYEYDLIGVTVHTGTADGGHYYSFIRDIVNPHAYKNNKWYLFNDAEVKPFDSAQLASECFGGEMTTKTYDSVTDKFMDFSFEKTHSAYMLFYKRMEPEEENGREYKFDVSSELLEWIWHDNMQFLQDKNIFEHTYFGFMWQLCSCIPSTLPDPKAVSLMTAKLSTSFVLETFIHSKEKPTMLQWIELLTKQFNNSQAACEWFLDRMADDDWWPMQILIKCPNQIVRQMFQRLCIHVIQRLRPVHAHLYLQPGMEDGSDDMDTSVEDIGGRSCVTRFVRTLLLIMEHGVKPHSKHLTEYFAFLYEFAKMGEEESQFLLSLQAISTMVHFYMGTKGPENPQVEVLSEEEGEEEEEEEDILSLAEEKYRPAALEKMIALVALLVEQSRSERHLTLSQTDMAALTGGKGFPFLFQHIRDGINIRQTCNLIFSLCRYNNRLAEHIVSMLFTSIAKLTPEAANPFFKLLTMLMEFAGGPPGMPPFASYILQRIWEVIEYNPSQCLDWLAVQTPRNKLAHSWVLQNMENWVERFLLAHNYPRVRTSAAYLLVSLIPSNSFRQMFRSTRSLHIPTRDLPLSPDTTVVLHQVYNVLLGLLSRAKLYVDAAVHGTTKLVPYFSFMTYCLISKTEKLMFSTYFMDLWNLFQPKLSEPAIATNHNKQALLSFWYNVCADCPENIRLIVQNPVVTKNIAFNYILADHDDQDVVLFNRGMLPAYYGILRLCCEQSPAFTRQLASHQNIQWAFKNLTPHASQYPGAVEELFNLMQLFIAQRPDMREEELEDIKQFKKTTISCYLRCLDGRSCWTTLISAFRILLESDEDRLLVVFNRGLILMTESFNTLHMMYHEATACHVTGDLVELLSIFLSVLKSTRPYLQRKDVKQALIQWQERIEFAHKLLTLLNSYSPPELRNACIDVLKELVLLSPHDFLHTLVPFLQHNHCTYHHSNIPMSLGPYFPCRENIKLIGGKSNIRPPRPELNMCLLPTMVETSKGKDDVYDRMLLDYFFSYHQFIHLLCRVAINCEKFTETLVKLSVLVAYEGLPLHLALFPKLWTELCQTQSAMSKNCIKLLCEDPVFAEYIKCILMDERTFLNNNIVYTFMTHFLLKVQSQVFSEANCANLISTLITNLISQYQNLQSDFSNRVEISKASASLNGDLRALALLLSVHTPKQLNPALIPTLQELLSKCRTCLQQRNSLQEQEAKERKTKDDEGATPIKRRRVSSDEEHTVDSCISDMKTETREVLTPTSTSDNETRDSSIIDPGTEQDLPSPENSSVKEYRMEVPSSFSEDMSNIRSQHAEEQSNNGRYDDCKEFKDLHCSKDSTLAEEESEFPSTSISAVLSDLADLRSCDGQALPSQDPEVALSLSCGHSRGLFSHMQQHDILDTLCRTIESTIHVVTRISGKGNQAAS
Summary of the method: (§1)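 HEK293T lysate, 495 µg per sample in Tris/CHAPS/IGEPAL buffer with protease inhibitors, was treated in triplicate with fragment at 200 µM or vehicle for 3 h and then with Biotin-Ahx-Ub-VS at 0.5 µM final for 1 h. Labelled DUBs were NeutrAvidin-enriched, digested with LysC and trypsin, and run by diaPASEF LC-MS/MS. Spectronaut label-free quantities were global-median-normalised, and values are average log2 fragment/vehicle ratios by unpaired t-test on proteins with ≥2 unique peptides.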

USP36 = molecular target: T1, USP36 (UniProt Q9P275)
T1 sequence (whole entry): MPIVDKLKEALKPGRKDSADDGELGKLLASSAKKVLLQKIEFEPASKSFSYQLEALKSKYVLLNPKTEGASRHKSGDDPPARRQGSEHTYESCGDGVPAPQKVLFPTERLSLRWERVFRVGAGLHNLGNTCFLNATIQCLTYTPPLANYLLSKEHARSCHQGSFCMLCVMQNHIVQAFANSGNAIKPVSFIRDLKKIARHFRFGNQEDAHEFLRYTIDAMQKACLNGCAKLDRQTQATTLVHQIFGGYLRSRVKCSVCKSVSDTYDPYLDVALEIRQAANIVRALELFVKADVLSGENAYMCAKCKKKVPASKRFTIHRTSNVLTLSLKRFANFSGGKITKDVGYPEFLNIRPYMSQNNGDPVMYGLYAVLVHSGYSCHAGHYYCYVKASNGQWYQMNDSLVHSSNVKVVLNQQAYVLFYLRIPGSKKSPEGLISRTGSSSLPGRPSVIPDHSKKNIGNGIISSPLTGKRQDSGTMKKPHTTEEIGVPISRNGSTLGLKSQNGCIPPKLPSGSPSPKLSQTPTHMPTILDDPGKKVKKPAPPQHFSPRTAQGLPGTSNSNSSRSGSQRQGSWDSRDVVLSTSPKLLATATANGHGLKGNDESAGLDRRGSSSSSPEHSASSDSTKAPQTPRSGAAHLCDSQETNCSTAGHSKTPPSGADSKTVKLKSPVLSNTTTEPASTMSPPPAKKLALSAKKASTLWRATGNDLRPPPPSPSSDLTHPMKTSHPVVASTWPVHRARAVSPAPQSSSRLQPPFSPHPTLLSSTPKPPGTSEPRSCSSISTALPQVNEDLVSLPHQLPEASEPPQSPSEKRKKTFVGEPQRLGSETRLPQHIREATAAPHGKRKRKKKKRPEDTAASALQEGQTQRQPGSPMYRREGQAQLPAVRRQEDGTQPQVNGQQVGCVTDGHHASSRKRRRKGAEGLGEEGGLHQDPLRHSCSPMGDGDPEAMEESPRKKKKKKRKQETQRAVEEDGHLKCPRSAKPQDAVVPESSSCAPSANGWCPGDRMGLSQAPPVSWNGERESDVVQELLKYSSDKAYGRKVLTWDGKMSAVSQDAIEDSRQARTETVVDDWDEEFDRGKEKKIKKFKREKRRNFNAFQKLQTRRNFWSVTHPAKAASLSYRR
Summary of the method: as §1

USP38 = molecular target: T2, USP38 (UniProt Q8NB14)
T2 sequence (whole entry): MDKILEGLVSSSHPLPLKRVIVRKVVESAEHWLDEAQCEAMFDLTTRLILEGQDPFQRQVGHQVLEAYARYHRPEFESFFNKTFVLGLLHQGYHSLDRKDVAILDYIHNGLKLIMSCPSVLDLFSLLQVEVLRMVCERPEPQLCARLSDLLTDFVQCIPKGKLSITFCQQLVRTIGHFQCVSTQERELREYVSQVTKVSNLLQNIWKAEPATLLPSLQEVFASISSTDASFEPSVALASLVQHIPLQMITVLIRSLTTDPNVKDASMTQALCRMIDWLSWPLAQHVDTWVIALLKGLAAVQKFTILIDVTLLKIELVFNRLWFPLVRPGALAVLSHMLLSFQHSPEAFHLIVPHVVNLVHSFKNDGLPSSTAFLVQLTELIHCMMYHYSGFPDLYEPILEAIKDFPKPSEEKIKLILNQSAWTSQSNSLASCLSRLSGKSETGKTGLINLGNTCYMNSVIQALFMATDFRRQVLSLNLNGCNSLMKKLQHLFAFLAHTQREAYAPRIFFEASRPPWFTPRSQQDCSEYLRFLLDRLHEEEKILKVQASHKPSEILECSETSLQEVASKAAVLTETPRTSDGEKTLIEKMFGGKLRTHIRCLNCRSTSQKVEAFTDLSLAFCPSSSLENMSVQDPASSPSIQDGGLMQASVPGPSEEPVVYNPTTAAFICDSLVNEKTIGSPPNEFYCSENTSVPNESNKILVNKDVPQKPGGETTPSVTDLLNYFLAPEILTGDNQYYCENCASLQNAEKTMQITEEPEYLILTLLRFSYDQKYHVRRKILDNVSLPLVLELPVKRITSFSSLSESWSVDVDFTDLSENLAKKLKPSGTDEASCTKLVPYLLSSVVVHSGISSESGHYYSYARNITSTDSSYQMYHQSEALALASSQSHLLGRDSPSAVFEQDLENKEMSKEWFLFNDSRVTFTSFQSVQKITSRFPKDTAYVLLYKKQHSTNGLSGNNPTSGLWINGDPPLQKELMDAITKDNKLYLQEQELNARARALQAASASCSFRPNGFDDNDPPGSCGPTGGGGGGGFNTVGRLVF
Summary of the method: as §1

USP39 = molecular target: T3, USP39 (UniProt Q53GS9)
T3 sequence (whole entry): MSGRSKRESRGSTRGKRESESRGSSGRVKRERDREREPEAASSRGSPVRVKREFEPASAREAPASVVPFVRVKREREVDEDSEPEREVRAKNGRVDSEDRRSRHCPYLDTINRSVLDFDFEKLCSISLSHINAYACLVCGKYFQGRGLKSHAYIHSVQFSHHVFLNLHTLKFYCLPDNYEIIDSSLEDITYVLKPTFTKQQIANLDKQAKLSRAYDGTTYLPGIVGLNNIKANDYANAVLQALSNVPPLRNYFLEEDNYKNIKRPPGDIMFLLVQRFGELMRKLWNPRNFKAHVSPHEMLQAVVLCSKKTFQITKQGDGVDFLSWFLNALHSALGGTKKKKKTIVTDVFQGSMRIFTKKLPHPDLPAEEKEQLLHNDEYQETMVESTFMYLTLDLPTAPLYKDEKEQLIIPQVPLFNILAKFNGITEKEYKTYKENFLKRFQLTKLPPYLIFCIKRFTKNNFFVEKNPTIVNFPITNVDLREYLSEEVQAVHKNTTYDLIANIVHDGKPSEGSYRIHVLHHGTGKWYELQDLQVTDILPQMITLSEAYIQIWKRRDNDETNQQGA
Summary of the method: as §1

USP4 = molecular target: T4, USP4 (UniProt Q13107)
T4 sequence (whole entry): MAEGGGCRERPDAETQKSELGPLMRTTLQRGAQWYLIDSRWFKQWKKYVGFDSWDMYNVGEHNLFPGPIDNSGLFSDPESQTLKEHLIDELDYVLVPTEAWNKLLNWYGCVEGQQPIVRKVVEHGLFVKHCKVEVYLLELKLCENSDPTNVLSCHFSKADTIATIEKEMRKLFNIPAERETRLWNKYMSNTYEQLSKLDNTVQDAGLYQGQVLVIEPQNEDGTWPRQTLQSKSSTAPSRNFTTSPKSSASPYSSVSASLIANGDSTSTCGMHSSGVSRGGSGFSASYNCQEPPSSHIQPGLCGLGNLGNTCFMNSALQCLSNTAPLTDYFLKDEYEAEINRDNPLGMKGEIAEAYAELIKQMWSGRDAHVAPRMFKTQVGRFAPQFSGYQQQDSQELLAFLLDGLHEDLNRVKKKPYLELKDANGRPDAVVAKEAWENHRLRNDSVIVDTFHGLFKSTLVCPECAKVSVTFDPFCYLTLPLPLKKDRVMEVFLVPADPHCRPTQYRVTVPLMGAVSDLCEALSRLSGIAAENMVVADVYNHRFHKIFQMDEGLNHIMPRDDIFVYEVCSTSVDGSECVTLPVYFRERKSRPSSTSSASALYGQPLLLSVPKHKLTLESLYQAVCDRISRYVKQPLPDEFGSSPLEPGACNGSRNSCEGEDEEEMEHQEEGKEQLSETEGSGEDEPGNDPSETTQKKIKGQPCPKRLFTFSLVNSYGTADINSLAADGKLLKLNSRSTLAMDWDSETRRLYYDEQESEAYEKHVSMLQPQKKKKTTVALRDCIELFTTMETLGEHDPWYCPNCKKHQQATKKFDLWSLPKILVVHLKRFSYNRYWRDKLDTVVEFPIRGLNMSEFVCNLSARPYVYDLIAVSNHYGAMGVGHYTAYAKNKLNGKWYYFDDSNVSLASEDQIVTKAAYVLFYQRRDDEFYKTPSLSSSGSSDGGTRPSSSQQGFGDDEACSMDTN
Summary of the method: as §1

Measured: log2 ratio of Biotin-Ahx-Ub-VS probe labelling

Cc1cc(NC(=O)CCl)n(-c2ccccc2)n1
inactive: USP34 -0.374 | USP36 -0.0233 | USP38 -0.067 | USP39 -0.12 | USP4 0.0467
